From the supplement of paper PMC10849652 come the findings set out here.

Targets with a hit are over-represented here; the source holds about 7,900 in all. About 0.6% of all pairs of compound and target were hits.

Chain of UniProt O43529 (O43529 whole entry, looked up): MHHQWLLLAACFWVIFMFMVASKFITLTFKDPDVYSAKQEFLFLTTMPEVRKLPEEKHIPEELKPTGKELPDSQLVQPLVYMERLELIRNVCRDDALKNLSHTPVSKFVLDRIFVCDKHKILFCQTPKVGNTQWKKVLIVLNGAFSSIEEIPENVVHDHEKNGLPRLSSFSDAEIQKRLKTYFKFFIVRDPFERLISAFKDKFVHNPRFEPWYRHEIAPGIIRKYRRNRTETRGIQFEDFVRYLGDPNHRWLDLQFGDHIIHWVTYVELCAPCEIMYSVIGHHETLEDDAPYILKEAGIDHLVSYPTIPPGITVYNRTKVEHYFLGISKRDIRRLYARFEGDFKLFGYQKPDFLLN
Chain of UniProt Q9P0B6 (Q9P0B6 whole entry, looked up): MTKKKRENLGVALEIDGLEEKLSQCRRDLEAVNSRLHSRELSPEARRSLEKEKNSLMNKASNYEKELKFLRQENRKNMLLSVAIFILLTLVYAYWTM
Chain of UniProt O75122 (O75122 whole entry, looked up): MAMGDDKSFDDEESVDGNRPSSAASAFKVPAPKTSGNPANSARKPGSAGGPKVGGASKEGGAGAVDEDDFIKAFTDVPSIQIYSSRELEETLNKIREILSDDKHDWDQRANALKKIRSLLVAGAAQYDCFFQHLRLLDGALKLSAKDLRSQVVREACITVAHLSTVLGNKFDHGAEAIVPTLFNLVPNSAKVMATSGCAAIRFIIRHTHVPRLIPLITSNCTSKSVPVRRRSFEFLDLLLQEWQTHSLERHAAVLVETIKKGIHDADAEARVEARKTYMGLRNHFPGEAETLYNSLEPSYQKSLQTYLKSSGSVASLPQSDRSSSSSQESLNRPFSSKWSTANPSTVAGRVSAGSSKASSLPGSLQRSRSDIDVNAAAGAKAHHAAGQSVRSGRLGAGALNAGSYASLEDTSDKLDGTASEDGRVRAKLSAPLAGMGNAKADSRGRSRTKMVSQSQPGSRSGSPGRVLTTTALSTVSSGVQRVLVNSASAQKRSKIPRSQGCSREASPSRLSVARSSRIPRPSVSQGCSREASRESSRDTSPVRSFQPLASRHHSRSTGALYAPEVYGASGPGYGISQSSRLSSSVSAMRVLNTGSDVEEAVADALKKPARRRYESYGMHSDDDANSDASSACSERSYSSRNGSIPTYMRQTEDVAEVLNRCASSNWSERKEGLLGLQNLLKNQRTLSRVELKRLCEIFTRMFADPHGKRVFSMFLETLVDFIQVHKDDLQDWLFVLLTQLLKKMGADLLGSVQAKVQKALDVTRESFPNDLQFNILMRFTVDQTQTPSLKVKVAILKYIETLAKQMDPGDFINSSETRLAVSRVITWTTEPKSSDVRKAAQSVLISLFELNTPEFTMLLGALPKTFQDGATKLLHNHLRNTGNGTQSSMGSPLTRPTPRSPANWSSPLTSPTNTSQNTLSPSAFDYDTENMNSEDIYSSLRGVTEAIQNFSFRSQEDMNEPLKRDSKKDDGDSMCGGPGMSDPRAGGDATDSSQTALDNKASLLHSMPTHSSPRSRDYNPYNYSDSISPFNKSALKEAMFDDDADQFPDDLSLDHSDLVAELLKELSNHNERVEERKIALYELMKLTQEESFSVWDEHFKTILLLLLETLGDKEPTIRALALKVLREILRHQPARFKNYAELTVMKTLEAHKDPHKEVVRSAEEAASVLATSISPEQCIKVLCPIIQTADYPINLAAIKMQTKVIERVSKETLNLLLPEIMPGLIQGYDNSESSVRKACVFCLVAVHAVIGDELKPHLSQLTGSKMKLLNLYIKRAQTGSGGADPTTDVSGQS
Chain of UniProt O75956 (O75956 whole entry, looked up): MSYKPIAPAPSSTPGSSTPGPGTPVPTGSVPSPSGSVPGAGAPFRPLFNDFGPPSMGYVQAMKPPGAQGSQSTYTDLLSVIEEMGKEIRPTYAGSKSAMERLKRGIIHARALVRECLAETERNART
Chain of UniProt Q13111 (Q13111 whole entry, looked up): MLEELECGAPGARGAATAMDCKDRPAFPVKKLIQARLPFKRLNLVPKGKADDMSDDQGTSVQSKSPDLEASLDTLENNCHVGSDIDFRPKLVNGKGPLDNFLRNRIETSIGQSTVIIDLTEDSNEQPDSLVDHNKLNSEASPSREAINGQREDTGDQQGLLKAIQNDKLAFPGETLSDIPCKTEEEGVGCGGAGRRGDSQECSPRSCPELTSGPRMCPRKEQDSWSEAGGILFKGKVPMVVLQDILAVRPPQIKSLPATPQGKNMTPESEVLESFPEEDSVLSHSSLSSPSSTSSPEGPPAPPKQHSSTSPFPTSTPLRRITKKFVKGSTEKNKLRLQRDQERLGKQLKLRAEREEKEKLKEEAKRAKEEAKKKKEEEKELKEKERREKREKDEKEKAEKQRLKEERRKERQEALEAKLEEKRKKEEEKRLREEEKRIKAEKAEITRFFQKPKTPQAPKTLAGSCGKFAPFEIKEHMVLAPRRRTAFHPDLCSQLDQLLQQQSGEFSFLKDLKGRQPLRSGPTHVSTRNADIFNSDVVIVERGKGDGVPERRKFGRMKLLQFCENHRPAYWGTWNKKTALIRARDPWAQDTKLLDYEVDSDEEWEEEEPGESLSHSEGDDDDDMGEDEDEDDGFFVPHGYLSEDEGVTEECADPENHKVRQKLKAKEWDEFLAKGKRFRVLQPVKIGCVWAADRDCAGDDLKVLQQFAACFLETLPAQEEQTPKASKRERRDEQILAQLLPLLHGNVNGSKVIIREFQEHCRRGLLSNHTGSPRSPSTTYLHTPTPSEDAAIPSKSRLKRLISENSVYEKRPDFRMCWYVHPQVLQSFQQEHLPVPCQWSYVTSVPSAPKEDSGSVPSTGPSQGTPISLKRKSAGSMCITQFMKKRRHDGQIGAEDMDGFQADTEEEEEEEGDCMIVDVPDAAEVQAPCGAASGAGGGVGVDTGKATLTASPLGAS
Chain of UniProt P33552 (P33552 whole entry, looked up): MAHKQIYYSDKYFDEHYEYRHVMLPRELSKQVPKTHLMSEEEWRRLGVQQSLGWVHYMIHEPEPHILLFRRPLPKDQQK
Chain of UniProt Q9UIB8 (Q9UIB8 whole entry, looked up): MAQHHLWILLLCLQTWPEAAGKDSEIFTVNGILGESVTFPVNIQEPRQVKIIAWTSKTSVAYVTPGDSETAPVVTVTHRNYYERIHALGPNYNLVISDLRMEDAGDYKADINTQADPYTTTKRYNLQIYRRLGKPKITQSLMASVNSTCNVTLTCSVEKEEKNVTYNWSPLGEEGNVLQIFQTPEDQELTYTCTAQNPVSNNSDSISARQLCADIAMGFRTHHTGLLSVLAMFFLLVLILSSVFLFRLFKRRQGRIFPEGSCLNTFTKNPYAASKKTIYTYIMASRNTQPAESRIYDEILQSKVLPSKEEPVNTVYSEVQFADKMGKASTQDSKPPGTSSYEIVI
Chain of UniProt Q14061 (Q14061 whole entry, looked up): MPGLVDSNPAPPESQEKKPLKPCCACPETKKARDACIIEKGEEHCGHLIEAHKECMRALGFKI
Chain of UniProt A8MTT3 (A8MTT3 whole entry, looked up): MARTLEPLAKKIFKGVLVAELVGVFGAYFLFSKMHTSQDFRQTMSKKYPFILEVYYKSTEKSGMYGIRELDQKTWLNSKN
Chain of UniProt Q9HCH3 (Q9HCH3 whole entry, looked up): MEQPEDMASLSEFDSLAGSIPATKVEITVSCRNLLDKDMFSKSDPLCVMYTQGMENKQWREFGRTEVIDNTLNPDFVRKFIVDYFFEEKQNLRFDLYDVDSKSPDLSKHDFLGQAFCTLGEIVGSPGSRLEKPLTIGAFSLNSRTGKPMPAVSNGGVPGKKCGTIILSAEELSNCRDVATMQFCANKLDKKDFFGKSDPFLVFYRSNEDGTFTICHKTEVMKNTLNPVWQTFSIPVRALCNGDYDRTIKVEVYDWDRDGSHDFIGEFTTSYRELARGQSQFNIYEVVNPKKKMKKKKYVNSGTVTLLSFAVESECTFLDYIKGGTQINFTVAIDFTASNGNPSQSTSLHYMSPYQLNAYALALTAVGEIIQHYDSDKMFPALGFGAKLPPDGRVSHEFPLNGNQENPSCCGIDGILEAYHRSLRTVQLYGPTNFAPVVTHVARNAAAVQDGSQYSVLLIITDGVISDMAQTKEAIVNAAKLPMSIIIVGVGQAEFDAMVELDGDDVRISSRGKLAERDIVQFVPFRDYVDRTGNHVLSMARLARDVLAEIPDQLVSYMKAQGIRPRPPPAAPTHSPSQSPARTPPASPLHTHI
Chain of UniProt Q14746 (Q14746 whole entry, looked up): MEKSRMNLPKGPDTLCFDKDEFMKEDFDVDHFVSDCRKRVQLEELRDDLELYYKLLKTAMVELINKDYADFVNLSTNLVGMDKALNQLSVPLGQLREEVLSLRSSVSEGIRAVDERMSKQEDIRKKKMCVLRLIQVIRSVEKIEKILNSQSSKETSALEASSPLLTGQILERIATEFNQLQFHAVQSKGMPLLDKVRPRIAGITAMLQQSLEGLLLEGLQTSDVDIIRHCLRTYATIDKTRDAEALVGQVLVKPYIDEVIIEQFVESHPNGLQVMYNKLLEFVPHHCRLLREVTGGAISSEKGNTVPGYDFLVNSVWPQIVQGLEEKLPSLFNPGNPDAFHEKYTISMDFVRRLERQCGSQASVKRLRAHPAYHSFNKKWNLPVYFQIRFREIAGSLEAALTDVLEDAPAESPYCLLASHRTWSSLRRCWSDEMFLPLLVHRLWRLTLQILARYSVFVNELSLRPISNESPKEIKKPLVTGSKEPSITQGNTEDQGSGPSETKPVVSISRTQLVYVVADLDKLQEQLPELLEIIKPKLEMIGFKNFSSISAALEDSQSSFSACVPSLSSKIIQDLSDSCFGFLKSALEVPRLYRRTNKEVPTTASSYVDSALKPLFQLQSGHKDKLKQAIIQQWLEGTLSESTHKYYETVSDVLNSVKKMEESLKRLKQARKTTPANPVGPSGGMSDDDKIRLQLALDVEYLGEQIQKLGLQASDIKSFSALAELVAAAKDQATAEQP
Chain of UniProt Q7Z4R8 (Q7Z4R8 whole entry, looked up): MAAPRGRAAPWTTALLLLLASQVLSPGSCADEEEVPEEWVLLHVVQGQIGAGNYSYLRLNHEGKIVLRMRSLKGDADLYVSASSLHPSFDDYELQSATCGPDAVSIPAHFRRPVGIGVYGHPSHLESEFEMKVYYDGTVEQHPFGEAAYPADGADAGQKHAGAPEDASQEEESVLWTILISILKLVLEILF

Compound in the first assay: C1=CC=C(C=C1)[C@H](COC2=CC3=C(C=C2)NC(=O)N3)NC(=O)C4=CC=CN(C4=O)CC5=CC(=C(C=C5)F)F
Kind of assay: log2 fold change, soluble protein after heating vs DMSO (PISA); higher = thermal stabilisation; K562 cells, 10 uM, 30 min; active = over 0.2 and 3.5 SD of the protein, either way, in both replicates (recomputed). The gist of the method:
(§1)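 Aliquots of K562 cells (2×10^6 cells/mL) treated with 10 μM compound for 30 min were heated for 3 min over 48°C-58°C. After pooling and extraction in PBS with 0.5% NP-40 at 4°C, soluble protein from a 21,000xg, 90 min spin was quantified by TMTpro 16plex LC-MS/MS with channel sums equalised. Thermal stability is expressed against control samples, from duplicates, as a log2 fold change.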
COMMD1 (UniProt Q8N668): the log2 fold change is 0.099 (inactive).

For the target CCDC167 (UniProt Q9P0B6), the log2 fold change was 0.153 (inactive). For CA1 (UniProt E5RIF9), the log2 fold change is -0.021 (inactive). CAB39L (UniProt Q9H9S4): the log2 fold change is 0.088 (inactive). In the case of CFAP47 (UniProt Q6ZTR5), the log2 fold change is 0.068 (inactive). Take CHAF1A (UniProt Q13111): the log2 fold change is 0.045 (inactive).

Take C1D (UniProt Q13901): the log2 fold change is -0.019 (inactive). The same measure, in the same setting: for CHST10 (UniProt O43529) the value was 0.004 (inactive); for CKS2 (UniProt P33552), -0.084 (inactive); for C6orf120 (UniProt Q7Z4R8), -0.018 (inactive). Turning to CRTC2 (UniProt Q53ET0), the log2 fold change was 0.006 (inactive). For the target COX7C (UniProt P15954), the log2 fold change was -0.023 (inactive). In the case of CLASP2 (UniProt O75122), the log2 fold change is 0.059 (inactive). Consider COPS3 isoform 2 (UniProt Q9UNS2), for which the log2 fold change is 0.009 (inactive). As for CASP8 isoform 9 (UniProt Q14790), the log2 fold change was -0.013 (inactive). The same measure, in the same setting: under CAV2 (UniProt P51636) stands 0 (inactive); under CRTC1 isoform 2 (UniProt Q6UUV9), -0.036 (inactive); under CDK2AP2 (UniProt O75956), 0.026 (inactive). CEBPZOS (UniProt A8MTT3): the log2 fold change is -0.044 (inactive).

Compound in another assay: CC1=C(SC2=C1C(=N[C@H](C3=NN=C(N32)C)CC(=O)N)C4=CC=C(C=C4)Cl)C
The assay is described as above. Put shortly: as §1
As to CD84 (UniProt Q9UIB8), the log2 fold change is 0.167 (inactive). As for CCDC167 (UniProt Q9P0B6), the log2 fold change is -0.037 (inactive). As to CDCA2 (UniProt Q69YH5), the log2 fold change is 0.035 (inactive). Still for that read-out and setting: under COG2 (UniProt Q14746) stands 0.063 (inactive); under CDK19 (UniProt Q9BWU1), 0.035 (inactive); under CNN1 (UniProt P51911), 0.228 (inactive). C15orf41 (UniProt Q9Y2V0): the log2 fold change was 0.081 (inactive).

As to CASP9 (UniProt P55211), the log2 fold change was -0.045 (inactive). For CPNE5 (UniProt Q9HCH3), the log2 fold change was -0.16 (inactive). Turning to C19orf54 (UniProt Q5BKX5), the log2 fold change is -0.014 (inactive). Still for that read-out and setting: for CHAF1A (UniProt Q13111) the value was -0.026 (inactive); for COX17 (UniProt Q14061), 0.12 (inactive).

In the case of CHST10 (UniProt O43529), the log2 fold change is -0.064 (inactive). CLCN5 isoform 2 (UniProt P51795): the log2 fold change is 0.028 (inactive). On to CRLS1 (UniProt Q9UJA2), for which the log2 fold change is -0.005 (inactive). For the target CHPT1 (UniProt Q8WUD6), the log2 fold change is 0.003 (inactive). As for CLASP2 (UniProt O75122), the log2 fold change is 0.117 (inactive). Still for that read-out and setting: for COMMD3-BMI1 (UniProt R4GMX3) the value was -0.114 (inactive); for CDK2AP2 (UniProt O75956), -0.017 (inactive).
